Experimental data reported in the supplement of paper PMC12669032.
A number with no mark means an inactive call.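 How the source made its calls: active = AUC reduced over 20% with Padj below 0.05 in at least 2 of 3 replicates; inactive = otherwise.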

Experiments:
Assay in all cases: growth AUC relative to DMSO control (median of replicates) (fraction); higher = more growth (less inhibition), active = hit call of the paper
Conditions in all cases: 20 µM; 24 h
Akkermansia muciniphila = tested on: Akkermansia muciniphila
How it was run: (§1)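 Three biological replicates, each grown on a separate day, were combined as a median for every value. In each, a gut bacterial monoculture in mGAM started at OD600 0.05 and grew anaerobically at 37 °C with 20 µM compound (1% DMSO), with OD600 read hourly over 24 h. Area under the growth curve was normalised against the plate median of solvent-only wells, or against row and column medians on the industrial chemical plate, after the minimum OD was set to 0.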

Bacteroides caccae = tested on: Bacteroides caccae
How it was run: as §1

Bacteroides clarus = tested on: Bacteroides clarus
How it was run: as §1

Bacteroides dorei = tested on: Bacteroides dorei
How it was run: as §1

Bacteroides stercoris = tested on: Bacteroides stercoris
How it was run: as §1

[1] = tested on: Bacteroides thetaiotaomicron
How it was run: as §1

Bacteroides uniformis = tested on: Bacteroides uniformis
How it was run: as §1

[2] = tested on: Bifidobacterium longum subsp. longum
How it was run: as §1

Clostridium difficile = tested on: Clostridium difficile
How it was run: as §1

Collinsella aerofaciens = tested on: Collinsella aerofaciens
How it was run: as §1

Compound	growth AUC (Akkermansia muciniphila)	growth AUC (Bacteroides caccae)	growth AUC (Bacteroides clarus)	growth AUC (Bacteroides dorei)	growth AUC (Bacteroides stercoris)	growth AUC [1]	growth AUC (Bacteroides uniformis)	growth AUC [2]	growth AUC (Clostridium difficile)	growth AUC (Collinsella aerofaciens)
C[C@@]1(c2ccccc2)NC(=O)N(Nc2ccccc2)C1=O	0.931	1.04	0.973	1	0.965	0.992	1.01	0.96	1	1.02
COc1c(I)cc(C#N)cc1I	0.86	0.837	0.932	1.02	1.13	0.932	0.882	1.02	0.943	0.883
Cc1ccc(Cl)cc1	0.981	0.982	1.03	1.04	0.936	1.01	1.01	0.993	1.04	1
COC(=O)C(Cl)Cc1ccc(Cl)cc1 (stereo not given)	1.01	0.921	0.973	0.99	1.03	1.02	0.921	1.01	0.983	0.936
Cc1cc(C)c(C2=C(O)C3(CCCC3)OC2=O)c(C)c1	1.01	1.01	1.02	1.01	1.08	0.986	0.989	1.04	1.04	1.04
CCc1cccc(CC)c1N(COC)C(=O)C(=O)O	0.957	1.03	0.971	1.01	1.03	1.03	1.02	0.989	1.02	1.03
[S]	1.05	0.954	1	1.07	1.07	1.02	1.06	1.01	1.01	0.946
N#Cc1ccc(CC(=NNC(=O)Nc2ccc(OC(F)(F)F)cc2)c2cccc(C(F)(F)F)c2)cc1 (mixture of isomers)	1	1.03	1.02	1.03	0.988	1.02	1.02	0.999	1.01	1.03
COC(=O)[C@@H](C)Oc1ccc(Oc2ncc(C(F)(F)F)cc2Cl)cc1	1.04	0.831	1.01	0.984	1.16	0.963	0.907	0.976	1.05	0.981
N#Cc1cc(Cl)c(O)c(Cl)c1	1.12	1	1	0.982	0.935	0.994	0.947	1.03	0.997	1
CCCCCCCCCCCC[N+](C)(C)Cc1ccc(CC)cc1.[Cl-]	0.765	0.0238 (active)	0.234 (active)	0.92	0.00577 (active)	0.00582 (active)	0.0211 (active)	0.665 (active)	0.73	0.502 (active)
O=C(O)COc1ccc(Cl)cc1CO	1.15	0.99	0.995	0.721	0.938	0.971	0.98	1	1.03	0.96
CCC/C(=N\OCC)C1=C(O)CC(C2CCCSC2)CC1=O (stereo not given)	1.22	0.946	1.01	0.936	0.999	1.04	0.974	1.04	1.01	0.993
CN(C)C=O	1.08	0.991	1.05	0.936	1.05	1.01	1.05	1.13	0.999	1.01
Cn1cc(C(=O)Nc2ccc(F)cc2-c2ccc(Cl)c(Cl)c2)c(C(F)F)n1	0.929	0.901	0.849	0.949	0.826	0.872	0.911	0.991	0.983	0.991
c1ccc2cc3c(ccc4ccccc43)cc2c1	1.01	0.994	1	0.993	0.994	1.01	1.01	0.962	0.992	1

Compound	growth AUC (Akkermansia muciniphila)	growth AUC (Bacteroides caccae)	growth AUC (Bacteroides clarus)	growth AUC (Bacteroides dorei)	growth AUC (Bacteroides stercoris)	growth AUC [1]	growth AUC (Bacteroides uniformis)	growth AUC [2]	growth AUC (Clostridium difficile)	growth AUC (Collinsella aerofaciens)
NC1=C(Cl)C(=O)c2ccccc2C1=O	0.886	1.12	0.716 (active)	0.965	0.83	0.906	0.88	0.887	0.938	1.01
CC(Oc1ccc(Cl)cc1Cl)C(=O)NC(C)(C#N)C(C)C (stereo not given)	1.27	0.944	1	0.999	0.99	0.964	0.92	1.02	0.935	0.977
Nc1cccc(O)c1	0.979	1.03	1.02	1	0.939	1.03	1.03	1.06	1.03	0.998
CC(=O)Oc1c(Cl)c(Cl)c(Cl)c(Cl)c1Cl	0.861	0.559 (active)	0.585 (active)	0.66 (active)	0.448 (active)	0.565 (active)	0.52 (active)	0.942	0.784 (active)	0.937
Cc1cccc(C)c1N(CCSCC(O)C(=O)[O-])C(=O)CO.[Na+] (stereo not given)	1.15	0.993	1.02	0.907	1.01	0.98	1.01	1.05	0.992	0.913
Nc1ccc(S(=O)(=O)Nc2nccs2)cc1	0.9	1.03	0.992	0.943	0.985	0.978	1.02	0.998	0.98	0.978
COc1ccc(NC(=O)N(C)C)cc1Cl	0.982	0.975	1	1.01	0.891	0.995	1.02	1.11	0.995	0.94
CNC(=O)/C(=N/OC)c1ccccc1CO/N=C(C)/C(=N/OC)C(/C)=N/OC	0.957	0.983	0.98	1	0.991	0.976	0.976	0.989	0.979	1.03
COC(=O)CSc1cc(N=c2sc(=O)n3n2CCCC3)c(F)cc1Cl	1.11	1	0.999	0.945	1.04	0.94	0.988	0.985	0.982	1.01
O=C(O)COc1cc(N2C(=O)C3=C(CCCC3)C2=O)c(F)cc1Cl	0.82	0.999	0.98	0.968	1.08	0.975	1.05	1.04	1.02	0.967
C=CCOC(Cn1ccnc1)c1ccc(Cl)cc1Cl (stereo not given)	0.972	0.944	0.96	0.959	1.12	0.983	0.941	1.05	0.926	0.873
Cc1nn(C)c(Oc2ccccc2)c1/C=N/OCc1ccc(C(=O)OC(C)(C)C)cc1	1.04	1.01	1.03	0.974	0.961	0.982	0.969	0.944	1.02	0.963
FC(F)(F)/N=C1\SC(=Nc2ccccc2)N(c2ccccc2)\C1=N\C(F)(F)F	0.949	0.933	0.96	0.947	0.925	1.01	0.924	1.03	0.984	0.907
O=S(=O)(Cc1ccc(Cl)cc1)c1ccc(Cl)cc1	0.848	1	0.981	1.02	1.12	0.963	0.997	1.03	1.01	1.01
CCOC(N)=O	1.13	1.01	1.02	1.04	1.17	1.01	1.01	1.06	1.01	1.01
